# BLM helicase inh = inhibitors of human Bloom syndrome helicase BLM; recombinant BLM DNA unwinding, fluorescence dequenching; Potency, µM (highest dose often 56.1 µM), usual class: inhibitors; hit rate 0.2% among 350,000; also: nearly all actives have a fitted effect of over 35% in size
# TRb-SRC2 inh = disrupts binding of human TR beta to SRC2. P10828. TRbeta-SRC2 peptide binding, fluorescence polarization; receptor liganded with 1 µM T3. Potency, µM (titrated, usually from 106 µM), actives largely listed as inhibitors. hit rate 0.065% among 280,000. AID 1469; also: nearly all actives have a fitted effect of over 50% in size
# Target sequence (P10828 whole entry, looked up): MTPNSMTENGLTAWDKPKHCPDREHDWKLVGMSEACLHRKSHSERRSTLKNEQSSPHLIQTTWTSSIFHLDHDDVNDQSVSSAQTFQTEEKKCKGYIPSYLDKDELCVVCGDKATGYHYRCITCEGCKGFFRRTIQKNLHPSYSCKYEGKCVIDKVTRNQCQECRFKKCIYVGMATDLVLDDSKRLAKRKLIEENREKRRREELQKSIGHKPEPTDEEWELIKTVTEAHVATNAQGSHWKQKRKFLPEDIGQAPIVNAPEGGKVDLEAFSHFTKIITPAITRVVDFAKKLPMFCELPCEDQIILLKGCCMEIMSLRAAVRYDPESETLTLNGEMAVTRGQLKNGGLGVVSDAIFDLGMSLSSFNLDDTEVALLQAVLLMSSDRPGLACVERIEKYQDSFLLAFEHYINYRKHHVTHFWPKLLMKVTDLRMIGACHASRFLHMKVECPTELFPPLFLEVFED
#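 Human TRb ligand-binding domain (0.6 uM) is mixed with 20 nM Texas Red SRC2 peptide and 1 uM T3; after compound addition and 5 hr at ambient temperature, polarization is measured and normalized to unbound and bound controls.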
# RECQ1 inh-1 = blocks DNA unwinding by human RECQ1; P46063; RECQ1 DNA unwinding, red fluorescence kinetic read; Potency, µM (doses to about 57.3 µM), most hits filed as inhibitors; hit rate 0.54% among 240,000; AID 2549; also: nearly all actives have a fitted effect of over 30% in size
#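 50 nM RECQ1T1 preincubated 15 min with compound in Tris pH 8.0 buffer with MgCl2, DTT, Tween-20 and 2.5 ug/ml poly(dI-dC); started with 200 nM TAMRA/BHQ-2 forked duplex and 2 mM ATP. Unwinding read as fluorescence (525/598 nm), two reads 2 h apart.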
# TR SRC2 fluor cs = counter-screen for TRb-SRC2 inhibitors: fluorescence interference; AID 1479; Potency, µM (top dose mostly 106 µM); hit rate 0.29% among 280,000; TRb/SRC2 Texas Red total fluorescence interference; active = well fitted curve in either direction with a large enough effect; inconclusive = small, poorly fitted or top-dose-only effect
#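 Flags fluorescent or light-absorbing compounds by total fluorescence, S + 2P, at 555 nm excitation and 632 nm emission. Mixture: 20 nM Texas Red SRC2 peptide, 0.6 uM human TRb LBD, 1 uM T3, 5% DMSO; compound exposure 5 h at ambient temperature.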
# GoLoco inh red = inhibitors of human Gai1-RGS12 GoLoco interaction (red fluorophore). Potency, µM (series often up to 61.6 µM), usual class: inhibitors. hit rate 0.44% among 230,000. P63096. Gai1:RGS12 GoLoco peptide FP, rhodamine, 10 min; active = well fitted inhibition curve with a large enough effect, not every such curve was filed as active; inactive = no such curve, though single readings can be large or run the other way; also: nearly all actives have a fitted effect of over 30% in size
# ERG-DNA inh = inhibitors of human ERG Ets domain-DNA interaction; P11308; fluorescence polarization, His-ERG Ets domain / labelled DNA; Potency, µM (titrated, usually from 76.9 µM), hits mostly inhibitors; hit rate 0.028% among 370,000; active = well fitted inhibition curve with a large enough effect in the polarisation, with a control signal flat; inconclusive = small, poorly fitted or top-dose-only effect, or effect the other way, or a change in a side signal; inactive = no such curve, though single readings can be large or run the other way; the % refers to the polarisation;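 also: polarization taken with two DNA probes labelled with fluorescein and Texas red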
#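 His-tagged ERG Ets domain (1 uM in the protein solution; 300mM KCl, 50mM Tris-HCl, 1mM EDTA, 1mM DTT, pH 7.5) received compound, then a probe mix of 5 nM fluorescein-DNA and 100nM Texas-615-DNA. Fluorescence polarization was read for both dyes.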
# RECQ1 conf = confirmation of human RECQ1 helicase inhibitors. shares compounds with RECQ1 inh-1. RECQ1 helicase DNA unwinding, fluorescence. Potency, µM (titrated, usually from 229 µM), actives largely listed as inhibitors. hit rate 28% among 610. AID 2708; also: nearly all actives have a fitted effect of over 45% in size
# ADP FP counter = displaces ADP in a fluorescence polarization counter-screen for RECQ1 hits | hit rate 27% among 530 | ADP fluorescence polarization displacement counterscreen | Potency, µM (series often up to 228 µM), hits mostly inhibitors | shares compounds with RECQ1 inh-1; also: nearly all actives have a fitted effect of over 45% in size
# RECQ1 inh-2 = confirmation of human RECQ1 helicase inhibitors | shares compounds with RECQ1 inh-1 | recombinant RECQ1 DNA unwinding, red fluorescence | Potency, µM (doses to about 119 µM), usual class: inhibitors | hit rate 15% among 1,100 | AID 504841; also: nearly all actives have a fitted effect of over 50% in size
# Numbers stand for hits; - = inactive; ? = inconclusive; . = not tested or not shown; [ ] = another dose, or the depositor's remark. A selection: hits, their analogues and other compounds. The true share with any hit is near 0.71%. Unless noted, calls follow the shape of the dose curve; as a rule, active = well fitted curve in the direction sought with a large enough effect; inconclusive = small, poorly fitted or top-dose-only effect, or another doubt; inactive = no such curve, though single readings can be large; an effect the other way counts as inactive or inconclusive.
SMILES,BLM helicase inh,TRb-SRC2 inh,RECQ1 inh-1,TR SRC2 fluor cs,GoLoco inh red,ERG-DNA inh,RECQ1 conf,ADP FP counter,RECQ1 inh-2
COc1ccc(Cn2nnnc2C(c2cccnc2)N2CCN(c3ccc(O)cc3)CC2)cc1 (configuration not stated),-,-,1.3µM,-,-,.,-,-,-
CCCn1c(CCC(=O)O)nc2cc(S(=O)(=O)N3CCCC3)ccc21,-,-,-,?,-,-,112µM,?,.
Cc1ccc2nc(-c3ccc(NC(=O)COc4c(C)ccc(C)c4C)cc3)sc2c1,-,-,.,-,.,-,.,.,.
Cc1cccc(OC(=O)c2cc(-c3ccc4c(c3)OCCO4)on2)c1C,-,-,.,-,.,-,.,.,.
N=C1SC(c2ccccc2)C(=O)N1c1ncc(Cc2ccccc2Cl)s1 (configuration not stated),-,-,25µM,-,-,-,.,.,?
Cc1ccc(NC(=O)CN2C(=O)S/C(=C/c3ccc(O)c([N+](=O)[O-])c3)C2=O)cc1C,25.1µM,-,?,?,-,-,.,.,22.4µM
CCC(C)CCCCC(=O)NC(CCN)C(=O)NC(C(=O)NC(CCN)C(=O)NC1CCNC(=O)C(C(C)O)NC(=O)C(CCN)NC(=O)C(CCN)NC(=O)C(CC(C)C)NC(=O)C(Cc2ccccc2)NC(=O)C(CCN)NC1=O)C(C)O (configuration not stated),7.94µM,-,5.01µM,-,-,.,2.82µM,?,.
O=C1C=C(O)c2c(O)cc(O)c(O)c2C1=O,.,.,.,.,.,-,.,.,.
COn1c(SCc2cccc(Cl)c2)nc2ccccc2c1=O,-,-,7.08µM,-,-,-,-,?,-
O=C(CSc1ccc(Cl)cc1)N1CCN(c2c(Cl)cccc2[N+](=O)[O-])CC1,-,-,8.91µM,-,-,-,-,-,-
CN(C)S(=O)(=O)c1ccc2c(c1)nc(CCC(=O)O)n2C,-,-,-,-,-,-,-,100µM,.
CCn1c(=O)c(=O)[nH]c2cc(C(=O)NC3CC3)ccc21,-,-,-,-,-,.,.,.,.
N=C1S/C(=C\c2ccco2)C(=O)N1c1nccs1,-,-,?,-,-,-,.,.,-
Cc1ccc(NC(=S)Nc2cccc3cnccc23)cc1C,-,-,-,-,-,-,.,.,.
CC[C@H](C)[C@H](NC(=O)[C@H](Cc1ccccc1)NC(=O)[C@H](CC(C)C)NC(=O)[C@H](CCSC)NC(=O)[C@H](CCC(=O)O)NC(=O)[C@H](CCC(=O)O)NC(=O)[C@H](CC(=O)O)NC(=O)[C@H](CO)NC(=O)[C@@H]1CCCN1C(=O)[C@H](CCCCN)NC(=O)[C@@H](N)[C@@H](C)O)C(=O)N[C@@H](Cc1ccc(O)cc1)C(=O)NCC(=O)N[C@@H](Cc1cnc[nH]1)C(=O)N[C@@H](Cc1ccc(O)cc1)C(=O)N[C@@H](CCCCN)C(=O)N[C@@H](CCC(N)=O)C(=O)N[C@@H](C)C(=O)N[C@H](C(=O)N[C@H](C(=O)NCC(=O)N[C@@H](CC(=O)O)C(=O)N[C@H](C(=O)N[C@@H](CC(N)=O)C(=O)N[C@H](C(=O)N[C@@H](CCC(=O)O)C(=O)N[C@@H](CCCNC(=N)N)C(=O)N1CCC[C@H]1C(=O)NCC(=O)N[C@@H](CCSC)C(=O)N[C@@H](CC(C)C)C(=O)N[C@@H](CC(=O)O)C(=O)N[C@@H](Cc1ccccc1)C(=O)N[C@H](C(=O)O)[C@@H](C)O)[C@@H](C)O)[C@@H](C)CC)C(C)C)[C@@H](C)O,-,-,-,-,.,.,.,.,.
CN(C)c1ccc(-c2nc(NC3CCNCC3)c3ccccc3n2)cc1,?,-,?,-,-,.,.,.,20µM
O=C1C=C(O)C(n2cncn2)C(c2ccc3c(c2)OCO3)C1 (configuration not stated),-,-,?,-,-,-,.,.,-
O=C(Nc1ccc2c(c1)Cc1ccccc1-2)[C@@H]1[C@H](C(=O)O)[C@]2(Cl)C(Cl)=C(Cl)[C@@]1(Cl)C2(Cl)Cl,.,.,.,.,-[14.2 µM],.,.,.,.
COc1cc(OC)cc(-c2nnc3n2N=C(c2cc(OC)ccc2OC)CS3)c1,-,-,-,-,.,.,.,.,.
CCCN(CCC)CCNC(=O)c1nn(C)c2c1CS(=O)(=O)c1ccccc1-2,-,-,.,-,.,-,.,.,.
Cn1cnnc1Sc1ccc(/C=C(\CCC(=O)O)c2nc3ccccc3s2)cc1[N+](=O)[O-],-,-,-,-,-,-,-,-,.
CCOC(=O)c1cccc(-n2c(C)nc3ccccc3c2=O)c1,-,-,-,-,.,-,.,.,.
O=C(COc1ccc2ccccc2c1)Nc1cccc(C(=O)Nc2ccccc2C(=O)O)c1,-,-,?,-,-,-,.,.,?
Cc1ccc(NS(=O)(=O)c2ccc(NC(=O)c3cccc(NC(=O)C(C)C)c3)cc2)cc1,-,-,?,-,-,-,.,.,-
